# Results taken from the supplement of paper PMC6555819.
# Columns and labels:
# Assay in all cases: PBM binding z-score (relative to random genomic background probes); higher = stronger binding; sequences stand for … in GC…GCGATTGACAGCGTAGAATGAAGG
# [1] = test system: RARb homodimer (NR concentration 270 nM)
# Summary of the method: (§1)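 Binding z-scores were set against random background probes. The data came from custom Agilent 4×180K protein-binding microarrays carrying double-stranded probes with 34-nt variable regions, incubated 1 h with ligand-free nuclear receptor dimers. Partner-specific antibodies detected binding, and scanned fluorescence was regression-normalized.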
# [2] = test system: RARg:RXRa (NR concentration 270 nM, RXRa partner concentration 90 nM)
# Summary of the method: as §1
# [3] = test system: RARg homodimer (NR concentration 270 nM)
# Summary of the method: as §1
# [4] = test system: RXRa DBDmut IVT, anti-RXR (DBD mutation: RXRa K156A/R161A, NR concentration 90 nM)
# Summary of the method: as §1
# [5] = test system: THRa:RXRa (NR concentration 90 nM, RXRa partner concentration 90 nM)
# Summary of the method: as §1
# [6] = test system: THRa homodimer (NR concentration 90 nM)
# Summary of the method: as §1
# [7] = test system: VDR homodimer (NR concentration 270 nM)
# Summary of the method: as §1
# [8] = test system: RXRa homodimer (NR concentration 180 nM)
# Summary of the method: as §1
# [9] = test system: VDR:RXRa (NR concentration 270 nM, RXRa partner concentration 90 nM)
# Summary of the method: as §1
Sequence,PBM binding z-score [1],PBM binding z-score [2],PBM binding z-score [3],PBM binding z-score [4],PBM binding z-score [5],PBM binding z-score [6],PBM binding z-score [7],PBM binding z-score [8],PBM binding z-score [9]
GCTTACGGGTCAAAGGTTAAAGCATGAATAGAAT,3.36,7.28,5.18,2.07,4,-0.111,1.4,,
CTCGAAAGGTGGTGCTCAGGTGAGTATACCAAAC,0.207,0.0538,-0.152,-0.443,1.78,0.504,-0.0516,,
CCTTCTGGGCCATTCAGAGGTCATTGATCATATG,4.13,4.56,3.3,1.38,3.31,1.51,3.47,,
ATATGTAGGTTACGTCCGGGTCATTCAGGCTATG,3.02,4.03,2.34,1.06,4.01,2.88,2.91,,
TCTAGTTGGTCATGGAGGTCACACACGACGGGTA,4.43,4.86,5.01,1.01,3.61,2.8,3.38,,
CCTACTGGGCGACGAAAGGTCATTGATTCAGTGA,4.11,4.14,3.31,0.216,3.13,0.124,1.38,,
TCTCGGATGACACGAAAGGTCAGAGCTCGACATC,4.3,4.19,3.99,1.08,2.79,0.526,0.594,,
CCTTACGGGTCAAGGTTGTAGCACGGGTGGTACG,3.2,4.54,4.07,0.452,2.38,0.122,1.18,,
CCTACGGGGCCAAAGGTCATTGATTCCAATGCTC,4.5,6.59,5.24,1.86,3.78,0.564,2.99,,
CAAACTAGGTCACGAAAGGTCAAAGCCGAATGAC,5.98,8.01,8.56,2.11,5.07,2.55,3.58,,
ATCGAAAGGTCGACGAGGTGAGTATGCACCGTTT,3.07,4.29,4.29,1.3,3.73,0.762,1.03,,
TTACCAAGGTGAAAGGTCGGTGATGCACGCCTTG,2.16,3.18,1.51,-0.134,2.66,0.427,-0.0558,,
AGTAGCAGGCCAAGGGTCACTCAAGATTAGTCCG,3.98,4.29,3.86,0.553,2.76,0.326,1.46,,
GCTGCTAGGTCAACTGATGGTCAGCTAAAGCTCG,3.57,5.2,5.18,1.44,2.99,0.814,0.0317,,
TAGCCTAGGTCATTCAGGCGCCAGTATAGAAAGC,2.25,3.97,4.09,1.78,2.7,0.451,1.3,,
ATCTAAAGGTCGAAGGTGAGTATACCCACCCGAA,2.54,4.32,3.66,1.74,2.21,0.159,0.755,,
CAAAGTAGGTCAAGAGGTCAAAGTCCGCTTCCCG,5.78,8.31,7.92,2.89,4.21,1.84,4.84,,
ATCGAAAGGTCGAGGAGGTGAGTATACACCGTTT,2.92,,4.23,0.868,2.85,-0.12,0.435,4.21,
CCTAGTTGGTCAAGGTCACACATGCTATAGGTAC,4.33,,4.71,2.2,3.96,4.12,3.99,4.11,4.33
ATCGAAACGTCGACGAGGTGAGTATACACCGTTT,-0.247,,0.527,-0.148,1.1,0.23,-0.146,0.362,

Sequence,PBM binding z-score [1],PBM binding z-score [2],PBM binding z-score [3],PBM binding z-score [4],PBM binding z-score [5],PBM binding z-score [6],PBM binding z-score [7],PBM binding z-score [8],PBM binding z-score [9]
GCTGCTAGGTCAACTGAGGGTCAGCTAAAGCTCG,5.18,,6.85,1.67,4.16,1.47,1.36,4.59,4.26
CAACCTAGGTCACCGGAAGGTCAAAGTCCGCATG,5.77,,8.03,2.46,4.63,3.03,4.09,7.71,6.51
CGAACTAGGTCACCAGGACAGTTAAGAGGTTGGA,3.53,,5.1,1.21,3.41,1.68,0.347,3.22,2.11
TAGCCTAGCTCATTCAGGGGCCAGTATAGAAAGC,-0.0305,,-0.378,-0.495,-0.465,-0.799,-0.369,-0.481,
CGAACTAAGTCAAAGGACAGTGAAAGGCGACGTA,1.11,0.597,1.1,0.0633,0.219,-0.0369,-0.13,,
CCTACTGGGCCAATAAGGTCATTGATGCCGATAA,3.48,,2.87,1.09,4,3.44,2.76,2.78,5.29
TATACAGGGTCAAAGGGCAGAGTACGAATGTCGA,4.22,6.33,5.48,3.14,3.98,1.48,3.82,,
TCTCGGAGGACACGAAACGTCAGAGCTCGACATC,0.176,,1.27,0.694,1.1,0.276,-0.34,0.0278,-0.163
TATCCTAGGTCAGATCGGGCCAGTATACGCTATA,2.53,,3.86,0.36,4.25,0.858,0.237,2.21,
AGCGAAAGGTCGAAGGTGAGTATACCCACCCGAA,2.44,,4.05,0.876,2.04,-0.329,0.312,5.09,2.8
CGTCCAACGTCAGCAGGTCAGTGAAAGCGACGTG,1.92,0.905,1.54,-0.094,0.784,-0.139,-0.585,,
CCTTACGGGTCAGGGTTATAGCACGGGTGGTACG,2.89,,3.8,-0.999,2.29,0.154,0.894,3.87,2.26
CCTAGTTGGGCAGGAGGTCACACACCGGATATGA,3.48,3.98,3.52,-0.0255,3.14,1.57,1.37,,
TCTAGTTGGTCGCGGAGGTCACACACGACGGGTA,3.92,3.94,3.62,0.932,3.45,2.74,2.63,,
AGTCAAAGTTGATCTAGGTAACGTAAGATATGCT,-0.057,,0.579,-0.227,1.36,-0.0633,-0.278,0.191,0.0495
ATCGAAACGTCGTGAGGTGAGTATACAGAAAGGC,-0.153,,0.49,-0.879,1.63,0.771,-0.417,0.393,-0.25
GATACGGGGTCAGCTAGAGGCCAGAGTATGGAAA,4.12,,6.6,3.39,4.28,1.14,2.68,7.4,5.72
TTACCGAGGTGAAAGGTCGTTGATGCACGCCTTG,2.67,,1.87,0.775,3.7,0.983,1.47,6.76,3.72
ATCGAAAGGTCGAAAGTGAGTATACCCACCCGAA,1.74,,3.15,1.22,1.51,-0.286,0.782,3.52,
TCGAGTAGGTTACGTGGGCATTCAGGGATGAAGA,0.175,,0.607,0.0477,0.726,-0.426,-0.34,0.631,0.00981

Sequence,PBM binding z-score [1],PBM binding z-score [2],PBM binding z-score [3],PBM binding z-score [4],PBM binding z-score [5],PBM binding z-score [6],PBM binding z-score [7],PBM binding z-score [8],PBM binding z-score [9]
CAAACTAGGTCAAAGGTCAAACTCGAGCCAACCA,5.32,,8.15,3.04,4.85,2.14,4.14,10.5,6.96
CGAACTAGGTGATTGACAGGACAGTGAATAGTAA,0.647,,0.266,0.246,0.755,0.252,0.00262,-0.176,-0.0545
CCAACTAGGTCATTGACAGGACAGTGAATAGTAA,2.83,,4.34,2.47,2.88,1.31,1.64,2.61,2.29
TCTAGTTGGTGACGGAGGTCACACACGACGGGTA,3.88,,3.21,0.917,3.41,2.23,1.83,4.29,
CCTACTGGGCCAAAAAGGTAATTGATGCCGATAA,-0.363,0.0737,-0.0665,-0.561,0.109,-0.602,-0.646,,
CCTCGGAGGACAACAGGATGTCAGAGCTGCCAGA,0.537,,1.19,-0.233,0.449,-0.131,-0.662,-0.144,
CCTACTGGGCCAAGGTCATTGAGCAGTCAAAGCA,3.03,,3.23,1.23,3.23,2.18,2.65,3.66,3.07
ATCGAACGGTCGACGAGGTGAGTATACACCGTTT,0.461,0.635,1.21,-0.546,1.26,0.292,-0.356,,
TGGCCTAGGTCATGGGCCAGTATACCACGCGAAC,2.96,,5.07,-0.28,2.83,0.639,-0.0403,3.6,
AGTCAAAGTTCATCTAGGTAACGAAAGATATGCT,3.88,5.82,6.19,4.79,3.24,0.383,5.04,,
GCTAGTAGGTCAGTAAAAGGTCACACACCGGTCG,6.06,,7.14,0.784,4.27,1.97,2.37,6.4,4.99
CGTCCGAGGTCAATGCTAGGTCAGTGAAAGCATT,4.93,,6.71,4.03,4.6,2.97,4.57,6.61,5.63
GATACAGGGTCAACTAGAGGCCAGAGTATGGAAA,3.92,,5.56,2.92,3.79,0.92,2.44,6.53,4.98
TAGCCTAGGTCATGCGGGCCAGTATAGTGTCGGC,2.89,3.98,4.4,0.813,3.02,0.858,0.814,,
CCTACTGGGTCATTCAGAGGTCATTGATCATATG,5.21,,5.46,2.77,4.32,2.15,4.41,5.75,6.25
CCTTACGGGTCACTCCAGGTTCTAGCATCGGAGT,2.64,,4.07,1.4,4.32,0.0825,1.07,4.18,3.59
CCGACTGGGGCAACGGTTACCATACTCAGTACGA,0.463,,0.749,-0.399,-0.149,-0.243,-0.248,0.0122,
TCTGCTATGTCAACGATGGTCAGCTAATCTGCTA,0.0556,,0.346,0.208,-0.297,-1.24,-1.12,-0.181,
